From PubChem BioAssay (NCATS)
Records with an inconclusive call do not appear. The source made the active and inactive calls. Calls follow the shape of the dose curve; as a rule, active = well fitted inhibition curve with a large enough effect; inconclusive = small, poorly fitted or top-dose-only effect; inactive = flat fitted curve, though single readings scatter.

Columns and labels:
Assay in all cases: qHTS profiling for inhibitors of Plasmodium falciparum proliferation (AID 504749); also: nearly all actives have a fitted effect of over 60% in size
Settings in all cases: P. falciparum in erythrocytes, SYBR Green DNA, 72 h; series mostly up to 28.7 µM
CP247 = tested on: CP247
Method in brief: (§1)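 P. falciparum-infected erythrocytes (0.3% parasitemia, 2.5% hematocrit) incubated with compound 72 h at 37 C, 5% CO2. Parasite DNA detected by SYBR Green after lysis, overnight at room temperature; normalised to 0.29 uM artemisinin and DMSO.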

CP250 = tested on: CP250
Method in brief: as §1

CP252 = tested on: CP252
Method in brief: as §1

CP256 = tested on: CP256
Method in brief: as §1

CP260 = tested on: CP260
Method in brief: as §1

CP262 = tested on: CP262
Method in brief: as §1

CP265 = tested on: CP265
Method in brief: as §1

CP266 = tested on: CP266
Method in brief: as §1

CP268 = tested on: CP268
Method in brief: as §1

CP269 = tested on: CP269
Method in brief: as §1

CP286 = tested on: CP286
Method in brief: as §1

CP291 = tested on: CP291
Method in brief: as §1

CP297 = tested on: CP297
Method in brief: as §1

CP305 = tested on: CP305
Method in brief: as §1

CP315 = tested on: CP315
Method in brief: as §1

CP325 = tested on: CP325
Method in brief: as §1

CP329 = tested on: CP329
Method in brief: as §1

CP335 = tested on: CP335
Method in brief: as §1

DFO2036 = tested on: DFO2036
Method in brief: as §1

DIV14 = tested on: DIV14
Method in brief: as §1

Measured: Potency

NC(=O)c1ccccc1O
inactive: CP247 | CP250 | CP252 | CP256 | CP260 | CP262 | CP265 | CP266 | CP268 | CP269 | CP286 | CP291 | CP297 | CP305 | CP315 | CP325 | CP329 | CP335 | DFO2036 | DIV14

CCCCc1cc2ccccc2c(OCCN(C)C)n1
inactive: CP247 | CP250 | CP252 | CP256 | CP260 | CP262 | CP265 | CP266 | CP268 | CP269 | CP286 | CP291 | CP297 | CP305 | CP315 | CP325 | CP329 | CP335 | DFO2036 | DIV14

CCC(CC)(CC(=O)Nc1cccc(/C=C/c2nc(C3CCC3)cs2)c1)C(=O)O
inactive: CP247 | CP250 | CP252 | CP256 | CP260 | CP262 | CP265 | CP266 | CP268 | CP269 | CP286 | CP291 | CP297 | CP305 | CP315 | CP325 | CP329 | CP335 | DFO2036 | DIV14

CCCCC(CC)COC(=O)/C=C/c1ccc(OC)cc1 (stereo not given)
inactive: CP247 | CP250 | CP252 | CP256 | CP260 | CP262 | CP265 | CP266 | CP268 | CP269 | CP286 | CP291 | CP297 | CP305 | CP315 | CP325 | CP329 | CP335 | DFO2036 | DIV14

O=C(O)P(=O)(O)O
inactive: CP247 | CP250 | CP252 | CP256 | CP260 | CP262 | CP265 | CP266 | CP268 | CP269 | CP286 | CP291 | CP297 | CP305 | CP315 | CP325 | CP329 | CP335 | DFO2036 | DIV14

Nc1ccc(S(=O)(=O)Nc2cnc3ccccc3n2)cc1
inactive: CP247 | CP250 | CP252 | CP256 | CP260 | CP262 | CP265 | CP266 | CP268 | CP269 | CP286 | CP291 | CP297 | CP305 | CP315 | CP325 | CP329 | CP335 | DFO2036 | DIV14

CC(=O)OCC(=O)[C@H]1CC[C@H]2[C@@H]3CCC4=CC(=O)CC[C@]4(C)[C@H]3CC[C@]12C
inactive: CP247 | CP250 | CP252 | CP256 | CP260 | CP262 | CP265 | CP266 | CP268 | CP269 | CP286 | CP291 | CP297 | CP305 | CP315 | CP325 | CP329 | CP335 | DFO2036 | DIV14

Nc1nc(N)c(-c2ccccc2)s1
inactive: CP247 | CP250 | CP252 | CP256 | CP260 | CP262 | CP265 | CP266 | CP268 | CP269 | CP286 | CP291 | CP297 | CP305 | CP315 | CP325 | CP329 | CP335 | DFO2036 | DIV14

CC(=O)Nc1ccc(CC(=O)O)cc1
inactive: CP247 | CP250 | CP252 | CP256 | CP260 | CP262 | CP265 | CP266 | CP268 | CP269 | CP286 | CP291 | CP297 | CP305 | CP315 | CP325 | CP329 | CP335 | DFO2036 | DIV14

CCCN(CCC)S(=O)(=O)c1ccc(C(=O)O)cc1
inactive: CP247 | CP250 | CP252 | CP256 | CP260 | CP262 | CP265 | CP266 | CP268 | CP269 | CP286 | CP291 | CP297 | CP305 | CP315 | CP325 | CP329 | CP335 | DFO2036 | DIV14

COP(=O)(OC)OC(c1ccc(Cl)cc1)P(=O)(OC)OC (stereo not given)
inactive: CP247 | CP250 | CP252 | CP256 | CP260 | CP262 | CP265 | CP266 | CP268 | CP269 | CP286 | CP291 | CP297 | CP305 | CP315 | CP325 | CP329 | CP335 | DFO2036 | DIV14

COc1ccc(/C=N/NC(=O)c2ccncc2)cc1OC
inactive: CP247 | CP250 | CP252 | CP256 | CP260 | CP262 | CP265 | CP266 | CP268 | CP269 | CP286 | CP291 | CP297 | CP305 | CP315 | CP325 | CP329 | CP335 | DFO2036 | DIV14

CCOC(=O)C(C#N)=C(c1ccccc1)c1ccccc1
inactive: CP247 | CP250 | CP252 | CP256 | CP260 | CP262 | CP265 | CP266 | CP268 | CP269 | CP286 | CP291 | CP297 | CP305 | CP315 | CP325 | CP329 | CP335 | DFO2036 | DIV14
